Screening data deposited in PubChem BioAssay by National Center for Advancing Translational Sciences (NCATS).
AmpC inh no det: blocks E. coli AmpC beta-lactamase in absence of detergent. P00811. AmpC nitrocefin hydrolysis, absorbance 480 nm, no detergent. Potency, µM (series often up to 28.7 µM), inactives show top-dose activity change, negative = inhibition. actives 1.8% (n = 71,000). AID 585; also: % of control where 0% means no effect
Target sequence (P00811 whole entry, looked up): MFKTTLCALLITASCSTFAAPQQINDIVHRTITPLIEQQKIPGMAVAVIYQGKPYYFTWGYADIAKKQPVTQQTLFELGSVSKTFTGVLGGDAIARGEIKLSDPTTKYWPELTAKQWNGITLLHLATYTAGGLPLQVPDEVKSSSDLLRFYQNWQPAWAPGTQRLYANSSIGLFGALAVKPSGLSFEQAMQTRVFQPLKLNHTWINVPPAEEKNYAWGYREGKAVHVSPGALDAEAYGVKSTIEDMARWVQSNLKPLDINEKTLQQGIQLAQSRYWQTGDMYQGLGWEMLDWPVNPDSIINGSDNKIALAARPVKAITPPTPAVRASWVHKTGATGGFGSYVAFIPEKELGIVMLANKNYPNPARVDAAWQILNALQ
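AmpC, 20 mM phosphate pH 7.0; 15 min cpd preinc, RT; start with nitrocefin (800 uM stock); A480 kinetic read, 20 s intervals, 4 min. No-enzyme wells = negative control.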
SmPrx2 inh: blocks S. mansoni peroxiredoxin 2 enzymatic activity; actives 0.07% (n = 65,000); Potency, µM; AID 448; S. mansoni Prx2 activity coupled to TGR/GSH (TGR is thioredoxin glutathione reductase), NADPH fluorescence loss, qHTS
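Activity is read as the drop in NADPH fluorescence (365/450 nm), recorded every 30 sec for 8 min after H2O2 addition. Prx2 is coupled to TGR-driven NADPH oxidation through glutathione, in phosphate buffer pH 7.4.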
LT uptake inh: anthrax lethal toxin internalization inhibition | Cells, anthrax lethal toxin internalization, FRET ratio (460/530) | Potency, µM (titrated, usually from 40 µM), inactives show at the top dose activity change, negative = inhibition, usual class: inhibitors | actives 0.67% (n = 70,000); also: % is scaled to controls: 0 for no effect and ±100 for the full control effect; nearly all actives have a fitted effect of over 50% in size
AmpC det inh: AmpC beta-lactamase inhibition, detergent assay; P00811; purified AmpC, nitrocefin hydrolysis with detergent; Potency, µM (top dose mostly 28.7 µM), for the others: top-dose activity change, negative = inhibition; actives 0.09% (n = 71,000); active = well fitted curve in the direction sought with a large enough effect; inconclusive = small, poorly fitted or top-dose-only effect; also: % is scaled to controls: 0 for no effect and ±100 for the full control effect
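E. coli AmpC (5.3 nM) in 20 mM phosphate pH 7.0 with 0.01% Triton X-100, preincubated 15 min RT with compound; nitrocefin (2 uL of 800 uM stock) hydrolysis followed by 480 nm absorbance every 20 s over 4 min.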
Starred values were filed as active, the others as inactive; u = inconclusive; x = no result given; [ ] = another dose, or the depositor's remark. Hits are enriched below; roughly 2.4% of the tested compounds scored in any of these assays. Unless noted, calls follow the shape of the full dose curve. Potency is read from the fitted curve at half-maximal effect.

SMILES	AmpC inh no det	SmPrx2 inh	LT uptake inh	AmpC det inh
CC(=O)OC[C@@H]1O[C@H](C/C=N\O[C@@H](C)c2cn([C@H](CO)Cc3ccccc3)nn2)C=C[C@@H]1OC(C)=O	x	x	1.4%[1.6 µM]	x
CCN(CC)c1ncnc2c1ncn2[C@@H]1O[C@@H](COP(=O)(O)OP(=O)(O)C(Br)(Br)P(=O)(O)O)[C@H](O)[C@H]1O	-1.0%	>57	u	0.4%
CCN(CC)CCCN(C(=O)c1cccs1)c1nc(-c2ccc(OC)cc2)cs1	103.1%	>57	10µM*	-6.6%
CC[C@H]1CN2CC[C@@H]1C[C@@H]2[C@H](O)c1ccnc2ccccc12	1.1%	>57	-13.8%	2.3%
CCc1c(C)nc2cc(-c3cc(OC)cc(OC)c3)nn2c1N1CCCC1	88.5%	>57	12.6µM*	-1.5%
Cn1c(=O)cnc2cnc(Nc3ccccc3)nc21	13.8%	>57	3.7%	-2.0%
CCN1CCCC1CNC(=O)c1cc2c(C)nc3ccccc3c2o1 (centres undefined)	-8.9%	>57	u	-2.1%
C=CC1=C(C)C2=NC1=CC1=NC(=CC3=NC(=CC4=NC(=C2)C(C)=C4CCC(=O)O)C(CCC(=O)O)=C3C)C(C=C)=C1C.[Zn]	78.0%	>57	15.8µM*	-12.4%
N#Cc1c(N)nc2c(c1-c1ccc3c(c1)OCO3)CCCCCC2	7.5%	>57	-24.7%	0.2%
O=C(Oc1ccccc1)N1CCC2(CC1)CN(c1ccccn1)C2	52.8%	>57	-10.9%	-1.2%
Cc1cc(NC(=O)c2cc(-c3ccco3)on2)nn1Cc1ccc(Cl)cc1	15.8µM*	>57	-24.0%	-3.3%
O=C(Cn1c(=O)oc2cc(S(=O)(=O)N3CCCC3)ccc21)NCc1ccccn1	3.98µM*[single pt active]	>57	-4.4%	11.9%
COc1ccc(C2CC(c3c(Cl)cccc3Cl)n3nc(N)nc3N2)cc1 (centres undefined)	3.98µM*[single pt active]	>57	u	7.3%
O=C(Cc1c[nH]c2ccccc12)Nc1nc2ccccc2[nH]1	7.94µM*	>57	-2.1%	1.7%
O=C(/C=C/N1CCOCC1)c1ccc(-c2ccccc2)cc1	12.6µM*	x	u	-2.2%
N#Cc1cccc(NC(=O)N2CC3(CCN(C(=O)c4cccc(F)c4)CC3)C2)c1	27.9%	>57	-9.1%	-1.6%
COc1cccc(C2CC(c3ccccc3)Nc3ncnn32)c1 (centres undefined)	22.6%	>57	-28.9%	-1.0%
CC(=O)c1ccc(OCC(O)CN2CCOCC2)cc1 (centres undefined)	3.98µM*[single pt active]	>57	-14.0%	8.2%
CCOC(=O)CN1c2ccccc2NC(=O)CC1C (centres undefined)	3.98µM*[single pt active]	>57	-5.9%	13.2%
CCc1cccc(NC2c3ccccc3C(=O)N2c2ccc(C)cn2)c1 (centres undefined)	43.1%	>57	u	8.4%
CC(C)(Cl)Cl	-4.9%	x	-3.7%	10.7%
COc1cc(O)c2c(O)c3c(c4c2c1[C@@]1(C4)C(C)=CCCC1(C)C)[C@H](O)[C@@]1(O)CC(=O)C(C(N)=O)=C(O)[C@]1(O)C3=O	-6.1%[5.75 µM]	>57	u	-4.2%[5.75 µM]
O=C1C[C@@H](O)[C@@H](O)[C@H]2[C@@H]3C(=O)N(c4cccc(Oc5ccccc5)c4)C(=O)[C@@H]3CC[C@H]12	x	x	14.0%[8 µM]	x
Nc1ccc(S(=O)(=O)O)cc1	-1.4%	x	-7.9%	8.6%
O=C(Cn1c(C(=O)N2CCc3ccccc3C2)cc2sccc21)c1ccccc1	15.8µM*[single pt active]	>57	u	5.6%
SMILES	AmpC inh no det	SmPrx2 inh	LT uptake inh	AmpC det inh
O=S(=O)(c1ccccc1)N1CCC[C@@]2(CCN(Cc3ccccc3)C2)C1	26.2%	>57	u	0.8%
COc1ccc(C(=O)C(CN2CCOCC2)c2ccccc2)cc1F (centres undefined)	75.7%	>57	15.8µM*	-2.1%
O=C(c1c(O)c2ccc(Cl)cc2[nH]c1=O)C1CC1	15.4%	>57	-8.9%	1.1%
N#Cc1nc(-c2ccc(F)cc2)oc1NCc1cccc2c1OCO2	-22.1%	>57	u	8.5%
Cc1nnc(SCC2=C(C(=O)O)N3C(=O)[C@@H](NC(=O)Cn4cnnn4)[C@@H]3SC2)s1	-7.3%[12.8 µM]	>57	-22.3%[3.58 µM]	-0.9%[12.8 µM]
O=C(Nc1nc(-c2ccccc2)cs1)c1cccs1	-15.7%	x	10µM*	6.5%
O=C(NCCCN1CCCC1)c1ccc(CS(=O)(=O)c2ccc(Br)cc2)o1	3.98µM*[single pt active]	>57	-12.6%	12.6%
CCc1ccc(N2CSC3=C(C#N)C(c4cccs4)CC(=O)N3C2)cc1 (centres undefined)	-13.0%	>57	-28.8%	-5.7%
c1ccc2sc(C3(N4CCCCC4)CCCCC3)cc2c1	26.7%	>57	25.1µM*	-2.8%
O=C(CCN1C(=O)C2C3C=CC(C3)C2C1=O)Nc1nccs1 (centres undefined)	-2.0%	>57	-0.5%	-4.8%
